Measured potencies and affinities stand elsewhere. The source made the active and inactive calls. The rule behind the calls is not given here.
molecular target: KSHV LANA C-terminal domain (residues 932-1162) binding to LBS DNA (UniProt O40947); experiment: inhibitors of C-LANA binding to LBS DNA, dose response, biochemical, fluorescence polarization, cherry-picked samples (AID 504725); settings: MBP-C-LANA / FAM-LBS DNA fluorescence polarization, percent change from plate compound-well median; series mostly up to 35 µM

| SMILES | outcome |
| --- | --- |
| COc1ccc(C(=O)N/N=C/c2ccc(OC)c(COc3ccccc3)c2)cc1 | inactive |
| O=C(CCNc1ccc(Cc2ccncc2)cc1)c1cccc([N+](=O)[O-])c1 | inactive |
| COc1cc(C(=O)O)cc(NC(=O)c2ccco2)c1OC | inactive |
| CN1CCN(C(=S)c2ccc(N(C)C)cc2)CC1 | inactive |
| Cc1cc(C)nc(SCC(=O)N/N=C/c2cc(C)n(-c3ccccc3C)c2C)n1 | inactive |
| CCOC(=O)C1C2C=CC3(CN(c4cccc(Cl)c4)C(=O)C13)O2 (configuration not stated) | inactive |
| Cc1ccc(NC(=S)N/C(=N/S(=O)(=O)c2ccccc2)c2ccccc2)cc1 | inactive |
| O=C(CN(Cc1ccccc1F)C(=O)c1csnn1)NCc1ccc2c(c1)OCO2 | inactive |
| Cc1ccc(C(=O)CCC(=O)Nc2ncccc2C)cc1 | inactive |
| Cc1ccc2c(c1)nnn2C1CCN(C(=O)c2cccs2)CC1 | inactive |
| Cc1ccc(N=Nc2c(O)[nH]c3ccc(F)cc23)cc1 | inactive |
| NNC(=O)CC1=NNC(=O)C1 | inactive |
| Cc1c(C)n(Cc2ccccc2)c2ncnc(Cl)c12 | inactive |
| COc1ccc(CCNC(=O)CNC(=O)Cn2ccc3ccccc3c2=O)cc1OC | inactive |
| O=C(O)c1cccc(-n2cccc2/C=C/[N+](=O)[O-])c1 | inactive |
| COc1ccc(NC(=O)CN(C)CC(=O)Nc2ccc(N3CCOCC3)cc2)c([N+](=O)[O-])c1 | inactive |
| O=C(CSc1nc2ccccc2[nH]1)Nc1cccc(S(=O)(=O)N2CCOCC2)c1 | inactive |
| O=C(O)CN1C(=O)/C(=C\c2cc(Br)ccc2OCc2ccc([N+](=O)[O-])cc2)SC1=S | inactive |
| Cc1ccc(N(C)C(=O)C2CCCN2S(=O)(=O)c2ccc3c(c2)n(C)c(=O)c(=O)n3C)cc1 (configuration not stated) | inactive |

| SMILES | outcome |
| --- | --- |
| CN(CC(=O)Nc1ccc(N2CCOCC2)cc1)C(=O)CSc1ccc(Br)cc1 | inactive |
| CCc1nnc(NC(=O)c2cccc(S(=O)(=O)N(C)c3ccccc3)c2)s1 | inactive |
| Cc1ccc(/C=C/S(=O)(=O)N2CCC(C(=O)O)CC2)cc1 | inactive |
| CCOc1ccc(S(=O)(=O)N(C)c2ccc(OCC(=O)NC3=NCCS3)cc2)cc1 | inactive |
| CCC(Sc1ncccc1C(=O)O)C(=O)N1CCCC1 (configuration not stated) | inactive |
| Cc1ccccc1NC(=S)NC(C)CCc1ccccc1 (configuration not stated) | inactive |
| O=C1c2cccc3c(N4CCCCC4)ccc(c23)C(=O)N1c1cccc(O)c1 | inactive |
| CC(C(=O)Nc1ccccc1)N1C(=O)c2ccccc2C1=O (configuration not stated) | inactive |
| O=C(O)C1C2C=CC(CC2)C1C(=O)O (configuration not stated) | inactive |
| COc1ccc(N(CC(=O)NCc2ccc3c(c2)OCO3)C(=O)c2csnn2)cc1 | inactive |
| CC(C)(C)OC(=O)C[C@@H]1C/C=C\C[C@H](CC(=O)N(CCO)Cc2ccccc2)C(=O)N[C@@H](c2ccccc2)COC1=O | inactive |
| N=c1ccn(Cc2ccc(Cl)cc2)cc1 | inactive |
| Cc1c(C#N)c(=O)c(-[n+]2ccccc2)c([S-])n1-c1ccc(Cl)cc1 | inactive |
| N#CCCN(CCC#N)C(=O)C1c2ccccc2Oc2ccccc21 | inactive |
| C=CCOC(=O)C1=C[C@H](c2csc3ccccc23)C[C@H](OCc2ccc(CO)cc2)O1 | inactive |
| Cc1cc(N)ccc1N=Nc1c(C)n(C)n(-c2ccccc2)c1=O | inactive |
| N#C/C(=C\c1ccc(-c2ccccc2[N+](=O)[O-])o1)C(N)=O | inactive |
| Cc1ccc(-c2nnc(-c3ccc(NC(=O)c4ccco4)cc3)o2)cc1 | inactive |

Reference: PubChem BioAssay AID504725 (Broad Institute, 2011)
